ELG1 repair inh: qHTS screen for small molecules that inhibit ELG1-dependent DNA repair in human embryonic kidney (HEK293T) cells expressing luciferase-tagged ELG1 | HEK293T ELG1-luciferase reporter, luminescence, 16 h; DNA damage induced by 5-fluorouridine | Potency, µM (series often up to 46.1 µM), inactives show at the highest dose activity change, negative = inhibition, most hits filed as inhibitors | 2.3% of 330,000 active | AID 504467, 2011; also: potency is read from the fitted curve at half-maximal effect; nearly all actives have a fitted effect of over 55% in size
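Reporter activity after DNA damage by 5-fluorouridine is monitored. Compound-treated cells incubate 16 hr at 37 °C, then ONE-Glo is added for 30 min before luminescence reading.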
IL1B secr inh: qHTS for Inhibitors of Inflammasome Signaling: IL-1-beta AlphaLISA Primary Screen; 4.7% of 360,000 active; activity change, % at 57.5 µM; THP-1 LPS/ATP IL-1B secretion, AlphaLISA, 16 h; active compounds read low; in the data active = activity change below about -50%; inconclusive = mostly about -30% to -49%
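THP-1 cells pretreated 1 hr with compounds (up to 57.5 uM final), then stimulated with LPS (250 ng/mL final) plus ATP (1.25 mM final); secreted IL-1B measured by AlphaLISA after 16 hr, decreased signal indicating inhibition.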
TDP1 cell noCPT: qHTS for Inhibitors of human tyrosyl-DNA phosphodiesterase 1 (TDP1): qHTS in cells in absence of CPT; DT40 Tdp1-/- hTDP1 cells, no CPT, ATP luminescence, 48 h; Potency, µM (doses to about 46.2 µM), without a hit: top-dose activity change, negative = growth inhibition, most hits filed as inhibitors; 15% of 420,000 active; also: potency is read from the fitted curve at half-maximal effect; nearly all actives have a fitted effect of over 55% in size
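Camptothecin absent (DMSO only). Human TDP1-complemented DT40 knockout cells, 400 cells/well, 37 °C for minimum 48 hr; ATP measured via CellTiter-Glo, 30 min dark incubation, luminescence.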
Gal4-VP16 FLuc: VP16 counterscreen qHTS for inhibitors of ROR gamma transcriptional activity | Potency, µM (highest dose often 53.6 µM), for inactives: at the highest dose activity, negative = inhibition, most hits filed as inhibitors | 3.5% of 310,000 active | Drosophila S2 Gal4-VP16 UAS-luciferase, luminescence, 20 h | AID 2546, 2010;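 also: Gal4-VP16 expression switched on by copper sulfate through the metallothionein promoter; potency is read from the fitted curve at half-maximal effect; nearly all actives have a fitted effect of over 50% in size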
RORg inh: qHTS for inhibitors of ROR gamma transcriptional activity; Nuclear receptor ROR-gamma (Mus musculus), P51450; Drosophila S2 Gal4-RORgamma UAS-luciferase reporter, 20 h; Potency, µM (series often up to 53.6 µM), without a hit: at the top dose activity change, negative = inhibition, usual class: inhibitors; 5.4% of 310,000 active; AID 2551, 2010; also: potency is read from the fitted curve at half-maximal effect; nearly all actives have a fitted effect of over 60% in size
Target sequence (P51450 whole entry, looked up, the tested form may be a part): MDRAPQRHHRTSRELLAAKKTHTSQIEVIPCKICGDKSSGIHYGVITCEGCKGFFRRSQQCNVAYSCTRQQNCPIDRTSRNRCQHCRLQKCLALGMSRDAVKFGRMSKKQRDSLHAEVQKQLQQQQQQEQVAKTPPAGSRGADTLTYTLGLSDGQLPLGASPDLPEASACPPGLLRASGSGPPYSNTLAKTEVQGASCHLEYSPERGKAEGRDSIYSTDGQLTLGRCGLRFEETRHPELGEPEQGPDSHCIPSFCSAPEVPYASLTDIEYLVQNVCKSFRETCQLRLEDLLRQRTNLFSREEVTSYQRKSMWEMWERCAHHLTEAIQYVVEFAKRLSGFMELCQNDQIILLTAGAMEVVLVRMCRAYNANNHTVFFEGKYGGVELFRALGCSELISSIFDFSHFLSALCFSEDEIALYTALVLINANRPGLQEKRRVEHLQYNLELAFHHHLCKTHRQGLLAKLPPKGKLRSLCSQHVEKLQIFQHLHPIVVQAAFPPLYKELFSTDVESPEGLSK
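A Gal4/UAS one-hybrid system in insect cells: metallothionein-promoter Gal4–ROR gamma fusion plus Photinus luciferase reporter. Copper sulfate 700 uM final, 20 hr ambient incubation, luminescent detection after 10 min with reagent.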
TDP1 cell CPT: qHTS for Inhibitors of human tyrosyl-DNA phosphodiesterase 1 (TDP1): qHTS in cells in presence of CPT. Potency, µM (doses to about 46.2 µM), for inactives: at the top dose activity change, negative = growth inhibition, most hits filed as inhibitors. AID 686979, 2013. 12% of 420,000 active. chicken DT40 Tdp1-/-;hTDP1 cells + 20 nM CPT, ATP luminescence, 48 h; also: potency is read from the fitted curve at half-maximal effect; nearly all actives have a fitted effect of over 55% in size
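Chicken DT40 Tdp1-/- cells stably complemented with human TDP1 were seeded at 400 cells/well in medium containing 20 nM camptothecin, exposed to pin-transferred compounds, and grown at 37 °C for at least 48 hr. Viability was read as ATP luminescence.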
* hit, by the source's call; ? = inconclusive; . = no result given; [ ] = another dose, or the depositor's remark. Hits are enriched below; roughly 21% of the tested compounds scored in any of these assays. Unless noted, calls follow the shape of the dose curve; as a rule, active = well fitted curve in the direction sought with a large enough effect; inconclusive = small, poorly fitted or top-dose-only effect, or another doubt; inactive = no such curve, though single readings can be large; an effect the other way counts as inactive or inconclusive. % is scaled to controls: 0 for no effect and ±100 for the full control effect.

SMILES	ELG1 repair inh	IL1B secr inh	TDP1 cell noCPT	Gal4-VP16 FLuc	RORg inh	TDP1 cell CPT
CCCCCCCCC(=O)N/N=C(\C)c1ccc(O)cc1O	?	49	?	?	3.5µM*	?
CCCCc1nc2sc3c(SCC(=O)NCc4ccco4)ncnc3c2c2c1CCC2	-11%	17	11µM*	-12%	1%	13µM*
COc1ccc(C2/C=C\CN(C(=O)C3CCCCC3)C(Cc3ccccc3)C(=O)N2Cc2ccc(F)cc2)cc1 (centres undefined)	.	.	.	-11%	13%	.
Fc1ccc(NC(=S)Nc2ccc(F)c(Cl)c2)cc1Cl	?	-77*	13µM*	-23%	1.8µM*	23µM*
COc1cc(-c2nc3ccc(C)cn3c2Nc2ccc(Cl)cc2)ccc1O	.	.	18µM*	.	.	16µM*
CCc1nc2ccc(C(=O)NCCCn3ccnc3)cn2c1N(C)Cc1cccs1	.	-24	?	.	.	?
CCc1ccc2c(c1)N(C[C@H](C)CN(C)C)c1ccccc1S2	.	.	.	-11%	-9%[10 µM]	.
Cc1onc(NC(=O)NC(=O)c2c(Cl)cccc2Cl)c1Br	5%	14	0%	-1%	3%	-1%
Cc1ccc(NC(=O)COC(=O)c2ccc([N+](=O)[O-])o2)cc1S(=O)(=O)N1CCCCC1	?	-3	-21%	-7%	-19%	-35%
COc1ccccc1CN1CC[C@@]2(CCCN(S(C)(=O)=O)C2)C1	.	.	1%	3%	18%	?
O=C(C1CCCO1)N1CCN(C(=S)Nc2ccc(F)c(Cl)c2)CC1 (centres undefined)	-4%	-5	-22%	1%	8%	-13%
CCOc1ccc2cc(S(=O)(=O)N3CCCCC3)ccc2c1	4%	8	?	0%	?	29µM*
COCCCNC(=S)Nc1ccccc1C	3%	5	30%	-24%	?	-1%
CCNc1ccccc1CP(=O)(c1ccccc1)c1ccccc1O (centres undefined)	-12%	-5	2.6µM*	7%	-18%	?
OCCn1ccc(-c2ccccc2OCc2ccc(F)cc2)n1	-24%	-8	21µM*	-7%	9%	?
S=C(Nc1ccccc1)N1CCn2c1nc1ccccc12	-2%	12	-2%	5µM*	0.56µM*	-9%
CCN1CCN(c2ncc(C(=O)Nc3cc(Cl)c(OC)cc3OC)c3ccccc23)CC1	?	-12	21µM*	1%	3%	?
O=C(Cc1ccc([N+](=O)[O-])cc1)N1N=C(C2CC2)CC1(O)C(F)(F)F (centres undefined)	-2%	26	?	?	16µM*	26µM*
OCCNc1nc(N2CCCCC2)nc2ccccc12	-24%	12	-14%	3%	-3%	-5%
CCCCNC(=O)C1Cc2cc(S(=O)(=O)N3CCCCC3)ccc2N1C(C)=O (centres undefined)	4%	2	0%	-1%	-16%	-20%

Screens (PubChem BioAssay)
